# The panel holds about 83,000 compounds, 20% with a hit somewhere; the sample as a whole holds those more often.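 Method: cells in 96-well plates; compound added at one concentration; 48 h incubation; percent growth measured; values under 10 scored active.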 Values without a mark were called inactive. Calls of active or inactive are those of the source.
# System: SK-MEL-2 melanoma
# Assay: NCI-60 one-dose screen, 48 h (100 = growth as untreated, 0 = no growth, -100 = all killed)
# Conditions: 10 µM unless noted
row,SMILES,growth
1,NS(=O)(=O)c1ccc(Nc2nc(N/N=C/c3c[nH]c4ccccc34)nc(Nc3ccccc3)n2)cc1,67.3%
2,CCc1cccc2c3c(sc12)C(c1ccc(OC)cc1)C(C#N)=C(/N=C/c1ccc(Cl)cc1)O3 (stereo not drawn),-27.5% (active)
3,O=C(CSc1nc2ccccc2c(=O)n1-c1ccccc1)Nc1ccc(-c2nc3ccc([N+](=O)[O-])cc3[nH]2)cc1,89.5%
4,C=CCn1c(SCC(=O)Nc2ccc(C(=O)/C=C/c3ccc(C)cc3)cc2)nnc1-c1c[nH]c2ccccc12,97.3%
5,C[C@@H](Nc1c(C#N)cnc2ccc(-c3cnc(Cl)c(NS(C)(=O)=O)c3)cc12)c1ccccc1,-29.4% (active)
6,CCN(CC)c1ccc(NC2=C(Cl)C(=O)c3nc(C)ccc3C2=O)cc1,84.9%
7,COC(=O)c1[nH]nc2c1C1(C(=O)c3cccc4cccc1c34)C(C#N)=C(N)O2 (stereo not drawn),105%
8,N=c1c2cc(-c3ccccc3)oc2ncn1/N=C/c1ccc(Cl)cc1,101%
9,Cc1ccc(NC(=O)CNc2cc(C(N)=O)cc(F)c2C)c(Cl)c1,101%
10,CN1CCN(c2ccc(/C=N/Nc3nc4ccccc4c(=O)n3-c3ccccc3)cc2)CC1,107%
11,Cc1ccc2c(c1)Oc1nc(N)c(C#N)c(N)c1C2Sc1ccc(F)cc1 (stereo not drawn),-75.2% (active)
12,CCCn1cnc2c(c1=N)C(c1ccc(OC)cc1)c1sc3c(CC)cccc3c1O2 (stereo not drawn),40.5%
13,C#Cc1ccc(C(=O)NCc2ccc(/C=C/C(=O)c3nccn3C)cc2)cc1,87%

# System: EKVX NSCLC
# Assay: as above
# Conditions: 10 µM unless noted
row,SMILES,growth
1,Cn1ccnc1C(=O)/C=C/c1ccc(CNC(=O)c2ccc(F)cc2)cc1,53.5%
2,N#Cc1cccc(NC(=O)c2cc(-c3ccc(F)cc3F)ccc2O)c1,10.3%
3,O=S(=O)(NCCCNc1nccc(-c2[nH]c(-c3ccccc3)nc2-c2ccc(Cl)c(O)c2)n1)c1cccc2ccccc12,46.2%
4,CC1(C)[C@@H](O)CC[C@]2(C)[C@H]3CC[C@@H]4[C@H]5[C@H](C(=O)/C=C\c6ccncc6)CC[C@]5(O)CC[C@@]4(C)[C@]3(C)CC[C@@H]12,42.8%
5,CS(=O)(=O)Nc1cc(-c2ccc3ncc(C#N)c(N[C@H](CO)c4ccccc4)c3c2)cnc1Cl,66.9%
6,Oc1cccc2ccc(-c3nnc(SCc4ccc(O)c5ncccc45)n3-c3ccccc3)nc12,15.3%
7,C#Cc1nc(C(=O)NCCC(=O)Nc2ccc(NC(=O)c3ccc(/C=C/C(=O)c4nccn4C)cc3)cc2)cs1,65.3%
8,CCN(CC)CCn1c2ccc(O)cc2c2sc3cc(OC)ccc3c(=O)c21,43.5%
9,CC1(C)CC[C@]2(C(=O)N3CCOCC3)CC[C@]3(C)C(=CC[C@@H]4[C@@]5(C)C/C(=C/c6ccccn6)C(=O)C(C)(C)[C@@H]5CC[C@]43C)[C@@H]2C1,56.1%
10,Cc1nc(-c2ccccc2O)ccc1C(=O)N=Nc1c(O)[nH]c2ccc(Br)cc12,79.6%
11,O=C(CCn1c[n+](CC(=O)c2ccc(-c3ccccc3)cc2)c2ccccc21)Nc1cccc2cccnc12,61.9%
12,Cc1ccc(-n2c(/C=C3\C(=O)Nc4ccccc43)ccc2CO)cc1,79.8%
13,CC(=O)N(C)C1CCc2c(sc(NC(=O)c3ccc(C(C)(C)C)cc3)c2C(N)=O)C1 (stereo not drawn),75.5%
14,CC1(C)[C@@H](O)CC[C@]2(C)[C@H]3CC[C@@H]4[C@H]5[C@H](C(=O)/C=C\c6ccc([N+](=O)[O-])cc6)CC[C@]5(O)CC[C@@]4(C)[C@]3(C)CC[C@@H]12,53.1%
15,COc1ccc(N2CCN(C3=C(Cl)C(=O)C(C)=C(C)C3=O)CC2)cc1,116%
16,COc1cc(-c2nc3sccn3c2-c2ccnc(S(C)(=O)=O)n2)ccc1F,87.3%
17,CCCn1cnc2c(c1=N)C(c1ccc(F)cc1)c1sc3c(C)cccc3c1O2 (stereo not drawn),37.1%
18,COc1ccc(Cn2cc3c(c2-c2cc(OC)c(OC)c(OC)c2)CCc2c(CN4CCCC4)noc2-3)cc1,38.1%
19,CC1=N[C@@H]2CN(C(=O)OC(C)(C)C)C[C@@H]2n2c1cc1ccccc1c2=O,103%
20,COc1cc(OC)cc(C(=O)Nc2cccc(C#Cc3cccc4[nH]nc(N)c34)c2)c1,61.1%
21,COc1ccccc1-n1cc(C#N)c(N)c1C(=O)c1ccc(Br)cc1,85.4%
22,CS(=O)(=O)Nc1cc(-c2ccc3ncc(C#N)c(NCc4cccc(F)c4)c3c2)cnc1Cl,-7.05% (active)
23,CC[C@H](CO)Nc1ccc2ncc(C#Cc3cncc(C(=O)Nc4ccc(CN5CCN(C)CC5)c(C(F)(F)F)c4)c3)n2n1,-64.3% (active)
24,COc1cc(-c2nc(SCCC(C)C)nc(NNC(=O)c3ccncc3)c2C#N)cc(OC)c1OC,54.7%
25,CCCCCc1ccc(S(=O)(=O)Nc2cc(-c3csc(NC(=O)CN4CCN(CCO)CC4)n3)ccc2OC)cc1,73.6%

# Source: PubChem BioAssay (NCI)
